# Active and inactive are the calls of the source. Rule for the calls: active = hit-call score of the fitted dose curve at least 0.9, where 1 is the maximum; inactive = score below 0.9.
# Read-out: Monokine induced gamma interferon (MIG), CXCL9 (gene 4283)
# Assay: BSK_CASM3C_MIG: BioMAP Diversity Plus: CASM3C Assay for Monokine induced gamma interferon (MIG) Biomarker Activity (AID 2283048);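 note: MIG protein level measured by ELISA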
# Settings: primary human coronary artery smooth muscle cells; actives raise or lower the signal
Compound,outcome,AC50
Cc1c(COC(=O)[C@@H]2[C@H](/C=C(\Cl)C(F)(F)F)C2(C)C)cccc1-c1ccccc1,inactive,
O=c1n(Cl)c(=O)n(Cl)c(=O)n1Cl,inactive,
CC1(C)CCC(=Cc2ccc(Cl)cc2)C1(O)Cn1cncn1 (configuration not stated),inactive,
COC(=O)N(C(=O)N1CO[C@@]2(C(=O)OC)Cc3cc(Cl)ccc3C2=N1)c1ccc(OC(F)(F)F)cc1,inactive,
CC1(C)CON(Cc2ccccc2Cl)C1=O,inactive,
Cn1c(-c2ccccc2)cc(-c2ccccc2)[n+]1C,inactive,
COC(=O)NC(=S)Nc1ccccc1NC(=S)NC(=O)OC,inactive,
N#CN=C1SCCN1Cc1ccc(Cl)nc1,inactive,
CS(=O)(=O)c1cc(C(F)(F)F)ccc1C(=O)c1cnoc1C1CC1,inactive,
COP(=S)(OC)SCn1nnc2ccccc2c1=O,inactive,
CCSC(=O)N1CCCCCC1,inactive,
O=C(O)c1c(Cl)ccc2cc(Cl)cnc12,inactive,
CCCCOCN(C(=O)CCl)c1c(CC)cccc1CC,inactive,
CC(C)N1C(=O)c2ccccc2NS1(=O)=O,inactive,
CCCCC(O)(Cn1cncn1)c1ccc(Cl)cc1Cl (configuration not stated),inactive,
COCC(C)N(C(=O)CCl)c1c(C)csc1C (configuration not stated),inactive,
CC1(C)C(C=C(Cl)Cl)C1C(=O)OC(C#N)c1cccc(Oc2ccccc2)c1 (configuration not stated),inactive,
CCOP(=S)(OCC)Oc1nc(Cl)n(C(C)C)n1,inactive,

Compound,outcome,AC50
COP(=O)(OC)O/C(C)=C/C(=O)N(C)C,inactive,
CCN(CC)c1nc(C)cc(OP(=S)(OC)OC)n1,inactive,
Cc1cc(C)nc(Nc2ccccc2)n1,inactive,
O=P(O)(O)CCCl,inactive,
CC(C)(C)C(=O)C(Oc1ccc(Cl)cc1)n1cncn1 (configuration not stated),inactive,
C=C(C)CN(CC)c1c([N+](=O)[O-])cc(C(F)(F)F)cc1[N+](=O)[O-],inactive,
C=CCOC(=O)C(C)(C)OC(=O)c1cc(-n2c(=O)cc(C(F)(F)F)n(C)c2=O)ccc1Cl,inactive,
CCN(CC)C(=O)C(C)Oc1cccc2ccccc12 (configuration not stated),inactive,
COCc1cnc(C2=NC(C)(C(C)C)C(=O)N2)c(C(=O)O)c1 (configuration not stated),inactive,
O=C1C2CC=CCC2C(=O)N1SC(Cl)(Cl)Cl (configuration not stated),,34.9 µM (active)
CCCC(=NOCC)C1=C(O)CC(CC(C)SCC)CC1=O (configuration not stated),inactive,
CO/N=C(/C1=NOCCO1)c1ccccc1Oc1ncnc(Oc2ccccc2Cl)c1F,inactive,
CC(C)Oc1cccc(NC(=O)c2ccccc2C(F)(F)F)c1,inactive,
CC(C)C1(C)N=C(c2ncccc2C(=O)O)NC1=O (configuration not stated),inactive,
COCC(=O)N(c1c(C)cccc1C)C(C)C(=O)OC (configuration not stated),inactive,
CC(C)N1C(=O)N(c2ccccc2)CSC1=NC(C)(C)C,inactive,
CCNP(=S)(OC)O/C(C)=C/C(=O)OC(C)C (configuration not stated),inactive,
CNC(=O)Oc1cccc2ccccc12,inactive,

# Read-out: serum amyloid A (SAA), SAA1 (gene 6288)
# Assay: BSK_CASM3C_SAA: BioMAP Diversity Plus: CASM3C Assay for serum amyloid A (SAA) Biomarker Activity (AID 2283049);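 note: SAA protein level quantified by ELISA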
# Settings: primary human coronary artery smooth muscle cells; actives raise or lower the signal
Compound,outcome,AC50
Cc1c(COC(=O)[C@@H]2[C@H](/C=C(\Cl)C(F)(F)F)C2(C)C)cccc1-c1ccccc1,inactive,
O=c1n(Cl)c(=O)n(Cl)c(=O)n1Cl,inactive,
CC1(C)CCC(=Cc2ccc(Cl)cc2)C1(O)Cn1cncn1 (configuration not stated),inactive,
COC(=O)N(C(=O)N1CO[C@@]2(C(=O)OC)Cc3cc(Cl)ccc3C2=N1)c1ccc(OC(F)(F)F)cc1,inactive,
CC1(C)CON(Cc2ccccc2Cl)C1=O,inactive,
Cn1c(-c2ccccc2)cc(-c2ccccc2)[n+]1C,inactive,
COC(=O)NC(=S)Nc1ccccc1NC(=S)NC(=O)OC,inactive,
N#CN=C1SCCN1Cc1ccc(Cl)nc1,inactive,
CS(=O)(=O)c1cc(C(F)(F)F)ccc1C(=O)c1cnoc1C1CC1,inactive,
COP(=S)(OC)SCn1nnc2ccccc2c1=O,inactive,
CCSC(=O)N1CCCCCC1,inactive,
O=C(O)c1c(Cl)ccc2cc(Cl)cnc12,inactive,
CCCCOCN(C(=O)CCl)c1c(CC)cccc1CC,inactive,
CC(C)N1C(=O)c2ccccc2NS1(=O)=O,inactive,
CCCCC(O)(Cn1cncn1)c1ccc(Cl)cc1Cl (configuration not stated),inactive,
COCC(C)N(C(=O)CCl)c1c(C)csc1C (configuration not stated),inactive,
CC1(C)C(C=C(Cl)Cl)C1C(=O)OC(C#N)c1cccc(Oc2ccccc2)c1 (configuration not stated),inactive,
CCOP(=S)(OCC)Oc1nc(Cl)n(C(C)C)n1,inactive,

Compound,outcome,AC50
COP(=O)(OC)O/C(C)=C/C(=O)N(C)C,inactive,
CCN(CC)c1nc(C)cc(OP(=S)(OC)OC)n1,inactive,
Cc1cc(C)nc(Nc2ccccc2)n1,inactive,
O=P(O)(O)CCCl,inactive,
CC(C)(C)C(=O)C(Oc1ccc(Cl)cc1)n1cncn1 (configuration not stated),inactive,
C=C(C)CN(CC)c1c([N+](=O)[O-])cc(C(F)(F)F)cc1[N+](=O)[O-],inactive,
C=CCOC(=O)C(C)(C)OC(=O)c1cc(-n2c(=O)cc(C(F)(F)F)n(C)c2=O)ccc1Cl,,0.859 µM (active)
CCN(CC)C(=O)C(C)Oc1cccc2ccccc12 (configuration not stated),inactive,
COCc1cnc(C2=NC(C)(C(C)C)C(=O)N2)c(C(=O)O)c1 (configuration not stated),inactive,
O=C1C2CC=CCC2C(=O)N1SC(Cl)(Cl)Cl (configuration not stated),,35 µM (active)
CCCC(=NOCC)C1=C(O)CC(CC(C)SCC)CC1=O (configuration not stated),inactive,
CO/N=C(/C1=NOCCO1)c1ccccc1Oc1ncnc(Oc2ccccc2Cl)c1F,inactive,
CC(C)Oc1cccc(NC(=O)c2ccccc2C(F)(F)F)c1,inactive,
CC(C)C1(C)N=C(c2ncccc2C(=O)O)NC1=O (configuration not stated),inactive,
COCC(=O)N(c1c(C)cccc1C)C(C)C(=O)OC (configuration not stated),inactive,
CC(C)N1C(=O)N(c2ccccc2)CSC1=NC(C)(C)C,inactive,
CCNP(=S)(OC)O/C(C)=C/C(=O)OC(C)C (configuration not stated),inactive,
CNC(=O)Oc1cccc2ccccc12,inactive,

# Reference: PubChem BioAssay (EPA / NIEHS)
